Experimental data published in PubChem BioAssay AID504545 (Broad Institute, 2011).
Results with a measured potency or affinity are listed apart. Results filed as inconclusive are left out. Active and inactive are the calls of the source. How the calls were made is not given here.

Each molecule was assayed against Cyclin-dependent kinase 5 activator 1 (Homo sapiens) + Cyclin-dependent kinase 5 (Homo sapiens) (UniProt Q15078+Q00535) (assay: blockade of human CDK5 activity – biochemical, cherry-picked samples, set 2, dose response (AID 504545)). Details: CDK5/p35 kinase activity, biochemical plate reader; series mostly up to 30 µM.
Sequence of Cyclin-dependent kinase 5 activator 1 (Homo sapiens) + Cyclin-dependent kinase 5 (Homo sapiens) (Q00535 whole entry, looked up): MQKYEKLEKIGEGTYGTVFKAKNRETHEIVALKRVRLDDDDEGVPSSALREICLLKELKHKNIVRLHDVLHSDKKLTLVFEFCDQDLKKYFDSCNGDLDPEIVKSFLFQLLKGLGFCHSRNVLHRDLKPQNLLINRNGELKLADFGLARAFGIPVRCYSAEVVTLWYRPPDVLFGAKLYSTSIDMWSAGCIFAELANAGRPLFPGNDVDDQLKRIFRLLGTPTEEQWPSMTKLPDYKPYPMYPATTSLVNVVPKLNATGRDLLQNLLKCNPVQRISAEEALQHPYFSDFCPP
Sequence of Cyclin-dependent kinase 5 activator 1 (Homo sapiens) + Cyclin-dependent kinase 5 (Homo sapiens) (Q15078 whole entry, looked up): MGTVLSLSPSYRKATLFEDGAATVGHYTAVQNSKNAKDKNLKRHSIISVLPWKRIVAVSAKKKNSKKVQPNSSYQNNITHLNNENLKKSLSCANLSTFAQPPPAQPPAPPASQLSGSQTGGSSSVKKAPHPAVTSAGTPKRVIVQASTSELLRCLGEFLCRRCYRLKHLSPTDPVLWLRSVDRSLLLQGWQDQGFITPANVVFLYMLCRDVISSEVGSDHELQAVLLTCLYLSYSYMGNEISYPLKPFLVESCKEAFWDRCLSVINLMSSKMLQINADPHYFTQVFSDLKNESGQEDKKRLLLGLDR

| Structure (SMILES) | outcome |
| --- | --- |
| O=C(O)c1ccc(N/N=C/c2ccc(C(F)(F)F)cc2)cc1 | inactive |
| O=C(NNC(=O)c1ccco1)c1ccccc1 | inactive |
| Nc1ncnc2c1ncn2C1OC(CO)C(O)C1O (stereo not drawn) | inactive |
| O=C(NNC(=O)c1ccccn1)c1ccc(OC(F)F)cc1 | inactive |
| CC(C)=CCNc1ncnc2c1c(C#N)cn2C1OC(CO)C(O)C1O (stereo not drawn) | inactive |
| Oc1cccc(C=NNc2ccccn2)c1 | inactive |
| COc1ccc(Nc2nccc(-c3ccc([N+](=O)[O-])cc3)n2)cc1 | inactive |
| Cc1ccc2nc(Cl)c(C#N)cc2c1 | inactive |
| Cc1nc(Nc2ccccc2)sc1C(=O)c1ccc(F)cc1 | inactive |
| COc1cccc(OC)c1C(=O)N1CCN(c2ccccn2)CC1 | inactive |
| COc1cc(OC)cc(C(=O)NNC(=O)c2ccccn2)c1 | inactive |
| COc1ccccc1C(=O)N1CCN(c2ccccn2)CC1 | inactive |
| COc1cccc(C(=O)N2CCN(c3ccccn3)CC2)c1 | inactive |
| Cc1ccc(C(=O)O/N=C(\N)c2ccccn2)cc1C | inactive |
| Cc1ccc(Nc2nc(NCCO)nc3c2cnn3C)cc1Cl | inactive |
| Cc1cccc(/N=C/c2c(O)ccc3oc4c(c23)CCCC4)n1 | inactive |
| COc1ccc2nc(C)cc(Nc3ccc(C)cc3)c2c1 | inactive |
| CC(C)(C)c1ccc(C(=O)O/N=C(\N)c2ccccn2)cc1 | inactive |
| COc1ccc(C(=O)N2CCN(c3ccccn3)CC2)cc1 | inactive |
| COc1ccc(Nc2nc(N)c(C(=O)c3ccc(F)cc3)s2)cc1 | inactive |
| CC(C)[C@H](CO)N(Cc1cccc(F)c1)c1nc(Nc2cccc(Cl)c2)c2ncn(C(C)C)c2n1 | inactive |
| CC(C)C[C@H](CO)Nc1nc(N(C)c2cccc(Cl)c2)c2ncn(C(C)C)c2n1 | inactive |
| CCNc1nc(Nc2ccc(C)c(Cl)c2)c2cnn(C)c2n1 | inactive |
| Cc1nc(Nc2ccccc2)sc1C(=O)c1ccccc1 | inactive |
| O=C(O)CCC(=O)NCCn1c(-c2ccccc2)csc1=Nc1ccccc1 | inactive |
| CCOc1cc(C(=O)N2CCN(c3ccccn3)CC2)cc(OCC)c1OCC | inactive |
| COc1ccc2nc(C(F)(F)C(F)(F)F)c(C#N)c(N)c2c1 | inactive |
| COc1ccc2oc(C(=O)NCCC(C)C)c(C)c2c1 | inactive |
